Results published in PubChem BioAssay (NCATS).
Inconclusive results are not listed. Values without a mark were called inactive. Active and inactive are the calls of the source. Calls come from the whole dose curve; as a rule, active = well fitted inhibition curve with a large enough effect; inconclusive = small, poorly fitted or top-dose-only effect; inactive = no such curve, though single readings can be large or run the other way.

The compounds below were run against Tumor susceptibility gene 101 protein (Homo sapiens) (UniProt Q99816) (assay: qHTS Assay for Iinhibitors of HIV-1 Budding by Blocking the Interaction of PTAP/TSG101: Hit Validation (AID 651600; note: nearly all actives have a fitted effect of over 70% in size)). Settings: PTAP peptide/TSG101 UEV interaction, biochemical assay; series mostly up to 57.5 µM; activity change, negative = inhibition: at the top concentration.
Text: Stages of the HIV-1 replication cycle, specifically virus assembly and release, provide underexploited targets for the development of novel antiviral inhibitors. The late stages of HIV-1 replication are mediated by the Gag precursor protein, Pr55Gag. Expression of Pr55Gag is both necessary and sufficient for the production of virus-like particles from Gag-expressing cells. The Gag protein hijacks key host proteins involved in endocytic machinery of the host cell to promote endosomal processing and viral budding. The budding process requires a direct interaction between a […] (PTAP) motif in the p6 domain of Gag and the cellular endosomal sorting protein known as Tsg101. In this way, the Gag PTAP motif promotes the host cells to recruit viral particles to the plasma membrane where the new viral particles are released, effectively turning the host cells into viral factories. A fluorescence anisotropy assay has been developed to quantitatively measure the PTAP-Tsg101 interaction which can be used to screen for inhibitors of this interaction.
NIH Molecular Libraries Probe Production Network [MLPCN]
NIH Chemical Genomics Center [NCGC]
PI Name: Dr. Eric Freed, NCI
Two uL of the Tsg101 binding domain in buffer (10 mM HEPES pH 7.5; 0.15 M NaCl, 0.01% Tween 20; 3 mM EDTA;0.1 mM TCEP) was dispensed into Greiner black MB 1536-well plates (final concentration 10 uM). Then, 23 nL of compounds or DMSO were delivered to each well using a pin tool. Finally, 2 uL of a FITC-labeled peptide containing the PTAP motif (1) in the same buffer was dispensed (50 nM final concentration) and the binding was allowed to proceed for 20 min. at r.t. Fluorescent polarization was determined using FITC excitation and polarized emission filters on a Perkin Elmer Viewlux.
Keywords: Tsg101, PTAP, Gag, HIV, fluorescent polarization, MLSMR, MLPCN, NIH Roadmap, qHTS, NCGC
% is set by controls: 0 for no effect and ±100 for the full control effect; potency is the fitted concentration of half-maximal effect.

Chain of Tumor susceptibility gene 101 protein (Homo sapiens) (Q99816 whole entry, looked up): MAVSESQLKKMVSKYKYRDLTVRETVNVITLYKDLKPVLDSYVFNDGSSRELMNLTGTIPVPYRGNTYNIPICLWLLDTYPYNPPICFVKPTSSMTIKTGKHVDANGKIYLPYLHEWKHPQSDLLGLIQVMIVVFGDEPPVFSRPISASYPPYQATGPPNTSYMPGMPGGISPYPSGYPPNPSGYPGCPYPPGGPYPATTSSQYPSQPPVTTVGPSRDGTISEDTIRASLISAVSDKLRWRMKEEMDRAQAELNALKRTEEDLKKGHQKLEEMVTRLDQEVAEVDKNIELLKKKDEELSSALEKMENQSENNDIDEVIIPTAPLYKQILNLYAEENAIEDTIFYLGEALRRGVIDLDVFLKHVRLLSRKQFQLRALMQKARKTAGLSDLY

SMILES	Potency	activity change, negative = inhibition [%]
CCN(c1ccc(N=Cc2c(O)n(Cc3ccc(OC)cc3)c(=O)c3ccccc23)cc1)C(C)C	25.9 µM (active)	
COc1ccc(NC(=O)c2nc(-c3ccc(C)cc3)n3c2CCCCC3)cc1		-6.7
O=S(=O)(Nc1nc2n(n1)C(c1ccccc1)C=C(c1ccc(Cl)cc1)N2)c1ccccc1 (stereo not given)		-16.2
C=CCOc1ccc(C2OC34CCCCC3C(C#N)(C#N)C2(C#N)C(=N)O4)cc1 (stereo not given)	25.9 µM (active)	
COc1ccc2oc3ccccc3c(=O)c2c1		-2.86
Cn1c2ccc(F)cc2c2nc3ccccc3nc21		-28.8
Cc1nc2nc(-c3cccs3)cn2nc1C		-19
Oc1c(C=Nc2ccccc2)sc2ccccc12		-4.91
Cn1cc(/C=C2\SC(=S)N(NC(=O)c3ccccc3)C2=O)c2ccccc21		11.4
C#CCn1cc(C=C2C(=O)c3ccccc3C2=O)c2ccccc21		-13.4
O=[N+]([O-])c1cc(Cl)cc(/C=N/n2cnnc2)c1O		-1.41
O=C(/C=C/c1ccc(Cl)cc1Cl)c1nc2ccccc2[nH]1	20.6 µM (active)	
CC1CC(C)CN(C(=O)c2ccc3c(c2NCCO)C(=O)c2ccccc2C3=O)C1 (stereo not given)		-24.5
Cc1ccc(OC(=O)c2ccc3nc(C)sc3c2)cc1		9.69
O=C(NCc1ccccc1Br)c1cccc2c1C(=O)c1ccc(N3CCC(Cc4ccccc4)CC3)cc1S2(=O)=O		11
Cn1c(=O)cc2c3c(c(N4CCCCC4)ccc31)C(=O)c1ccccc1-2		-21.2
CN1C(=O)NC(c2ccccc2[N+](=O)[O-])C2=C1CCCC2=O (stereo not given)	16.3 µM (active)	
Clc1ccc(C2=CC(c3ccco3)n3ncnc3N2)cc1 (stereo not given)		-16.1
Cc1ccc(Nc2ccc([N+](=O)[O-])ccc2=O)cc1		-10.1
CC(C)c1cc(=O)oc2c3c4c(cc12)CCCN4CCC3	5.17 µM (active)	

SMILES	Potency	activity change, negative = inhibition [%]
COc1cc(C2C=C(c3cccs3)Nc3ncnn32)cc(OC)c1OC (stereo not given)		-9.22
O=C1c2ccccc2S(=O)(=O)c2cc(N3CCN(C(=O)c4ccccc4)CC3)ccc21		-20.7
c1ccc2[nH]c3cc4ncnc4cc3nc2c1	6.51 µM (active)	
Cc1ccc(NC(=S)Nc2ccc3nc(-c4ccccn4)c(-c4ccccn4)nc3c2)cc1C		-14.8
CCN(CC)c1ccc(/C=C(\C#N)C(=O)NCc2ccccc2)cc1	14.6 µM (active)	
CSCC(C)N1CCC(n2nccc2NC(=O)CCCc2ccccc2)CC1 (stereo not given)	13 µM (active)	
CN1CC=C2C(C#N)=C(N)C(C#N)(C#N)C(Cc3ccccc3)C2C1 (stereo not given)		-12.7
COc1cccc2c1C(=O)c1c(O)c3c(c(O)c1C2=O)C[C@](O)(C(C)=O)C[C@H]3O[C@@H]1C[C@@H](N)[C@@H](O)[C@@H](C)O1	14.6 µM (active)	
Nc1cccc(N2C(=O)c3cccc4c(N)ccc(c34)C2=O)c1	4.11 µM (active)	
CCN(CC)c1ccc2cc(-c3nc(-c4ccc(OC)cc4)cs3)c(=O)oc2c1		13.8
COc1ccc(N(C(=O)c2snc(C(N)=O)c2N)C(C(=O)NC2CCCC2)c2ccc3ncccc3c2)cc1 (stereo not given)		5.83
CC[C@@]1(C(=O)OC)N[C@H](CN(C)C(=O)c2ccc(C)cc2)[C@@H]2C(=O)N(Cc3ccccc3)C(=O)[C@@H]21		6.11
CCOc1cc(/C=C(\C#N)c2nc(-c3cccs3)c(NC(C)=O)s2)ccc1O		-2.43
CC(=O)N1c2ccccc2C(=O)C1N1CCCCC1 (stereo not given)		-14
Cc1c(C(=O)N(C)c2cccc(C(F)(F)F)c2)sc2nc3n(c(=O)c12)CCCCC3		-0.14
CC1CCc2cccc3c2N1c1cc(C#N)c(C#N)cc1O3 (stereo not given)		-68.5
CS(=O)(=O)Nc1nc2n(n1)C(c1ccccc1)C=C(c1ccc(Br)cc1)N2 (stereo not given)	32.6 µM (active)	
O=C(NCc1cccc(F)c1)c1cccc2c1C(=O)c1ccc(N3CCC(Cc4ccccc4)CC3)cc1S2(=O)=O	10.3 µM (active)	
Cc1cc(C)n2nc3nc4c(cc3c2n1)CCCC4		-6.06
CCN(CC)S(=O)(=O)c1ccc(C(=O)OCCN2C(=O)c3cccc4c(N5CCOCC5)ccc(c34)C2=O)cc1	4.11 µM (active)	
